Records with an inconclusive call do not appear. Calls of active or inactive are those of the source. The calls were made as follows: active = hit-call score of the fitted dose curve at least 0.9, where 1 is the maximum; inconclusive = response in the unintended direction; inactive = score below 0.9.
Tests used:
[1] = target: human Retinoid X Receptor beta (RXRb), RXRB (gene 6257) (UniProt P28702); assay: ATG_RXRb_TRANS: Attagene TRANS-FACTORIAL HepG2 Assay for human Retinoid X Receptor beta (RXRb) (AID 2283013)
Chain of human Retinoid X Receptor beta (RXRb), RXRB (gene 6257) (P28702 whole entry, looked up, the tested form may be a part): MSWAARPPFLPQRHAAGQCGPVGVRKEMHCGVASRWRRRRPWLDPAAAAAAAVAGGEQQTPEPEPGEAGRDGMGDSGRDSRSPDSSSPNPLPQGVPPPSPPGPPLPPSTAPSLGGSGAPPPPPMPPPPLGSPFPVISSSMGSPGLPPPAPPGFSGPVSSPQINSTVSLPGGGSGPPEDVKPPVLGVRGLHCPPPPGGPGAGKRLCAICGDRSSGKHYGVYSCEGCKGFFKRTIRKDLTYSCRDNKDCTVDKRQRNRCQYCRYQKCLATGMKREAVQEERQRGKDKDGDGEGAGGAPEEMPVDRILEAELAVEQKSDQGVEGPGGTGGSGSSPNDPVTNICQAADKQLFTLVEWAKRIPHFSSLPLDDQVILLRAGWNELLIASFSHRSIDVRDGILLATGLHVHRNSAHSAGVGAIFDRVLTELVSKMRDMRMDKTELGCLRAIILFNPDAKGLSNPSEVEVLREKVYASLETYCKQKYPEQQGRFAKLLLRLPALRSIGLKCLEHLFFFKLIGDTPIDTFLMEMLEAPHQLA
How it was run: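 Readout is reporter transcript induction after 24 h dosing. It is measured by RT-PCR of total RNA followed by fluorescent capillary electrophoresis. HepG2 liver cells carry transfected multiple reporter units driven by an exogenous RXRb-Gal4 fusion; activity is relative to DMSO.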

[2] = target: human Thyroid Receptor alpha (THRa1), THRA (gene 7067) (UniProt P10827); assay: ATG_THRa1_TRANS: Attagene TRANS-FACTORIAL HepG2 Assay for human Thyroid Receptor alpha (THRa1) (AID 2283014)
Chain of human Thyroid Receptor alpha (THRa1), THRA (gene 7067) (P10827 whole entry, looked up, the tested form may be a part): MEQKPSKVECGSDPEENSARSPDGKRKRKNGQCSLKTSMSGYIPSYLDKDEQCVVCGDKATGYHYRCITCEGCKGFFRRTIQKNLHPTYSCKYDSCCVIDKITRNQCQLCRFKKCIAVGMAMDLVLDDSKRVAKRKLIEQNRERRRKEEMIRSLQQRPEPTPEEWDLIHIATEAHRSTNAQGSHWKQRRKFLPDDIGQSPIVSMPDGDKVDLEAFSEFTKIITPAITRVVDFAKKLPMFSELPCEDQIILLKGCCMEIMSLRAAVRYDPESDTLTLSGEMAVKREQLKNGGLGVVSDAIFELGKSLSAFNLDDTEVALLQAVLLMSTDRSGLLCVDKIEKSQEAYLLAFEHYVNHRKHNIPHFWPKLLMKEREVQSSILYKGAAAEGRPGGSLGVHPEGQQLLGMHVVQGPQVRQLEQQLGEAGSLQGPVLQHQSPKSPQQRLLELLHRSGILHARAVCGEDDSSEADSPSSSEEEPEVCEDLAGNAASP
How it was run: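 Transient HepG2 transfection, NR-Gal4 chimera driving GAL4-UAS reporters; 24 h compound exposure; total RNA, oligo(dT) RT, PCR, fluorescent primer extension, capillary electrophoresis. Upward direction vs DMSO control.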

| Structure (SMILES) | outcome [1] | outcome [2] | AC50 [1] |
| --- | --- | --- | --- |
| Cc1cccc(Nc2ccccc2C(=O)O)c1C | inactive | inactive |  |
| O=C(COc1ccc(Cl)cc1)N1CCN(Cc2ccc3c(c2)OCO3)CC1 | inactive | inactive |  |
| CC(C)=CCCC(C)CC=O (stereo unspecified) | inactive | inactive |  |
| C=CC(=O)OCC(O)COc1ccccc1 (stereo unspecified) | inactive | inactive |  |
| CC(=O)OCc1ccc2c(c1)OCO2 | inactive |  |  |
| CC(=O)[O][Al][O]C(C)=O |  | inactive | 44.5 µM (active) |

Reference: PubChem BioAssay (EPA / NIEHS)
